Out of some 200,000 compounds screened, about 18,000 (9%) were called active. Only a selection was taken, and actives are over-represented in it overall. A number with no mark means an inactive call. No stated cut-off is given here; in the data, active means inhibition above about 50%; inactive means the rest.
assay: Leishmania major promastigote growth inhibition, primary screen (AID 1063); conditions: Leishmania major promastigotes, resazurin fluorescence viability; at 10 µM; hits give high values;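 further: promastigotes grown with compound for 44 hours at 28 °C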

SMILES | inhibition
Clc1ncn(CCOc2ccccc2)c1Cl | -6.41%
O=C(/C=C/c1ccccc1)Oc1coc(CSc2ncccn2)cc1=O | -7.34%
O=C(CCC(=O)Nc1ccccc1)N/N=C/c1ccccc1F | 0.99%
Cn1c(C(=O)NCCCN2CCN(c3cccc(Cl)c3)CC2)cc2c(=O)n(C)c3ccccc3c21 | 62.5% (active)
Cc1ccc(C)n1C(Cc1ccccc1)C(=O)O (stereo not given) | -7.64%
CCn1c2ccccc2c2cc(NC(=O)COC(=O)c3ccccc3Br)ccc21 | -2.86%
Cc1noc(C)c1/C=N/Nc1ccc2ccccc2n1 | 56.6% (active)
Cc1ccnc(N2CCCC(C(=O)Nc3cc(F)ccc3C)C2)n1 (stereo not given) | -1.61%
Cc1cc(C)n(Cc2cnc(N3CCOCC3)s2)n1 | 0.31%
CC(=O)c1ccc(NC(=O)C(C)NCc2ccc(Cl)cc2)cc1 (stereo not given) | -2.38%
C/C(=N\Nc1ncc(Cl)cc1Cl)c1cccs1 | 19%
O=C(NC(=S)Nc1ccc(S(=O)(=O)Nc2ncccn2)cc1)c1cccc(Br)c1 | -8.62%
N#CC1=C(N)OC2=C(C(=O)CCC2)C1C1CC=CCC1 (stereo not given) | 4.1%
CC(C)(C)CN1CCNC(=O)C1CC(=O)NC1Cc2ccccc2C1 (stereo not given) | -0.33%
CC(C)n1c(O)c(N=Nc2ccccn2)c2ccccc21 | 56.6% (active)
CN(C)S(=O)(=O)c1cccc(C(=O)Nc2cccnc2)c1 | -3.68%
O=C(O)/C=C/c1cn(Cc2ccccc2)nc1-c1cccs1 | -1.31%
CSc1ccccc1NC(=O)CN(C)CC(=O)Nc1cccc(Br)c1 | 18.6%
O=C(NCc1ccccc1)C1=C[C@@H](c2ccc(C(F)(F)F)cc2)C[C@@H](OCc2ccc(CO)cc2)O1 | 87% (active)
COc1ccc(Cl)cc1N(CC(=O)N/N=C/c1ccc(OCC(N)=O)cc1)S(C)(=O)=O | 30.9%
N#Cc1c(-c2ccc(Cl)cc2)c2c([nH]c1=S)CCCC2 | -2.73%
Cc1nc2c(-c3ccc(F)cc3)c(C)nn2c(C)c1CCC(=O)NCc1ccco1 | -2.49%
O=C(CSc1cccc[n+]1[O-])c1ccc(-c2ccccc2)cc1 | -8.44%
O=C(Cc1ccc(F)cc1)N/N=C/c1ccc2c(c1)OCO2 | -2.74%

SMILES | inhibition
CN1/C(=C\C=C2\N=C(c3ccc(F)cc3)OC2=O)C(C)(C)c2ccccc21 | 63.4% (active)
CC1=CC=CN2C1=NC(=O)CC2(C)C(=O)N(CC(=O)NC1CCCC1)c1ccccc1C (stereo not given) | 2.29%
CCC(=O)c1ccc(OCC(O)CN2CCN(c3cccc(C(F)(F)F)c3)CC2)cc1 (stereo not given) | 13.7%
O=C(CCC(=O)c1cccs1)NCc1ccccc1 | -10.9%
O=[N+]([O-])c1ccc(N2CCNCC2)cc1NCc1cccnc1 | -1.11%
COc1ccc(C(=O)NNC(=O)c2cc(C)[nH]n2)cc1 | -2.25%
O=C1/C(=C/c2ccc3c(c2)OCO3)CCC/C1=C\c1ccc2c(c1)OCO2 | 39.8%
CSc1nc2ccc(NC(=O)c3c(F)cccc3F)cc2s1 | 15.7%
COc1ccc(C2Nc3ccccc3C(=O)N2Cc2ccccc2)cc1Cn1nnc2ccccc21 (stereo not given) | 97% (active)
O=C(CCN1C(=O)c2ccccc2C1=O)Nc1cccc(F)c1 | 89.8% (active)
O=C(NNS(=O)(=O)c1ccc(F)cc1)c1cnccn1 | -7.62%
COc1ccc(-n2cc(CN(C)Cc3n[nH]c(=O)[nH]3)c(-c3cccc(F)c3)n2)cc1 | 2.9%
CC1(C)CCCC2=C1CC1C(=O)N(c3ccccc3)C(=O)C1C2 (stereo not given) | 4.86%
COc1ccc(/C=C(\C#N)C(=O)ONC2=NCCCCC2)cc1 | -4.23%
O=C(Cn1nnc2ccccc2c1=O)NCc1ccc(Cl)cc1 | -4.83%
CCCN(CCC)c1ccc(C(O)c2nnc(-c3ccccc3)o2)cc1 (stereo not given) | 13.2%
O=C1CCN(C(=S)NCCc2ccccc2)CC1 | -11.3%
COc1ccccc1CNC(=O)CN1CCC(n2cnc3cc(F)ccc32)CC1 | 0.36%
CC(C)(C)n1nc2c(c1NC(=O)c1cc3ccccc3o1)CSC2 | 1.01%
CCOC(=O)C1=C(C)Nc2sc(C(=O)c3ccc(Br)cc3)c(N)c2C1c1ccc(C(=O)OC)cc1 (stereo not given) | 94.8% (active)
O=C(O)Cc1sc(-c2ccccc2)nc1-c1cccs1 | -7.68%
Cc1c(Cl)cccc1NC(=S)N(Cc1ccccc1)Cc1cccnc1 | 90.4% (active)
CN(C(=O)CSc1nc(C2CC2)nc2ccccc12)c1nc(-c2ccccc2)cs1 | 54.6% (active)
CCSc1sc(CC)cc1C=O | 5.02%

SMILES | inhibition
CCn1cc(CN2CCCC(CNS(=O)(=O)Cc3ccccc3)C2)cn1 (stereo not given) | 50.3% (active)
Cn1c(-c2ccc(F)cc2)cnc1SCC(=O)NNC(=O)Cc1ccccc1 | 0.35%
Cc1cccc(Oc2c([N+](=O)[O-])c(=O)n(C)c3ccccc23)c1 | -3.73%
O=C(N/N=C/c1ccc(OCC2COCCO2)cc1)c1ccc(Br)cc1 (stereo not given) | 40.5%
O=C(CO/N=C/c1ccccc1OC(F)F)NC1CCCC1 | 9.48%
N=c1c2c(-c3ccccc3)c(-c3ccccc3)oc2ncn1Cc1ccco1 | 33.3%
O=C(Cc1ccc(Cl)c(Cl)c1)Nc1ccc(SC(F)F)cc1 | 4.28%
CCCCCC(=O)Nc1ccc2oc(-c3ccncc3)nc2c1 | 96.4% (active)
CCN1CCN(C(C(=O)NC2CCCC2)c2cc3c(cc2[N+](=O)[O-])OCO3)CC1 (stereo not given) | -2.85%
COc1ccc(/C=C2\CCc3ccccc3C2=O)c(OC)c1OC | 8.72%
O=C(CSc1nnc(-c2ccncc2)n1-c1ccc(Cl)cc1)Nc1ccc(C(=O)O)cc1 | -7.6%
C(=N\N1CCN(c2ccccn2)CC1)/C1=C(N2CCOCC2)C(=C/c2ccccc2)/CC1 | 15.2%
Cc1cc(C)cc(C(=O)N(CCc2ccccc2)C2=CC3CCC(C2)N3C)c1 (stereo not given) | 3.61%
CCCCN(C(=O)/C=C/c1ccco1)c1c(N)n(CC(C)C)c(=O)[nH]c1=O | -4.4%
COCCC(=O)Nc1ccc2c(c1)CN(C(=O)CCOC)CC2 | -5.46%
Cc1occc1C(=O)Nc1nnc(C2CCCCC2)s1 | 7.17%
Cc1csc(OCC(=O)Nc2ccc(C)c(C)c2)n1 | -3.8%
Cc1ccc(C(=O)N/C(=C\c2ccco2)C(=O)N2CCSCC2)cc1C | 10.4%
Cc1cccc2cc(CN(Cc3nnnn3Cc3ccccc3)C3CCCC3)c(=O)[nH]c12 | 36.7%
COc1ccccc1NC(=S)N1CCC(NC(=O)C23CC4CC(CC(C4)C2)C3)CC1 | 94.4% (active)
CC(C)Cn1c(N)c(C(=O)COC(=O)CN2C(=O)C3CC=CCC3C2=O)c(=O)n(C)c1=O (stereo not given) | 0.69%
Cc1c(NC(=O)CCC2CCCCC2)cc(C(=O)N2CCOCC2)cc1[N+](=O)[O-] | -3.89%
COc1ccc(-c2cn3cccnc3n2)cc1 | 10.2%
CC(=O)C1C(c2ccc(Cl)cc2)c2c(n[nH]c2C)CC1(C)O (stereo not given) | -0.37%

SMILES | inhibition
COc1cccc(-n2c(=S)sc3c(=O)n(-c4ccccc4OC)c(SCC4OCCO4)nc32)c1 | 19.1%
NS(=O)(=O)c1ccc(Nc2nc(-c3ccccc3)cs2)cc1 | 81.2% (active)
CCCc1cc(=O)[nH]c(SCC(=O)N2CCN(S(=O)(=O)c3ccc(C)cc3C)CC2)n1 | 63% (active)
CNC(=O)c1[nH]cnc1C(=O)N[C@@H](CC(C)C)C(=O)OC(C)(C)C | -2.24%
C/C(N)=C(/C#N)C(=O)COC(=O)c1cc(-c2cccc(Br)c2)nc2ccccc12 | 59.9% (active)
CCCCC1N2CC3([N+](=O)[O-])CN1CC([N+](=O)[O-])(C2)C3(C)C (stereo not given) | -3.35%
CCOC(=O)c1cnc(-n2nc(C)cc2C)nc1Nc1cccc(C(C)=O)c1 | 4.22%
Cc1coc(C)c1C(=O)CC1(O)C(=O)N(C)c2ccc(Cl)cc21 (stereo not given) | 1.6%
Cc1ccc(NC(=O)c2oc3ccccc3c2C)c([N+](=O)[O-])c1 | -2.37%
Cn1cc(CN2CCC(C(O)CCc3ccccc3)CC2)c(-c2ccccc2F)n1 (stereo not given) | -2.53%
Cc1nc2ccccc2cc1C(=O)N/N=C/c1ccc([N+](=O)[O-])cc1 | -3.55%
Cc1ccc(CN2CCN(Cc3ccc4ncccc4c3)CC2CCO)cc1 (stereo not given) | 73.7% (active)
Cc1onc(-c2ccccc2)c1C(=O)NNC(=S)NC(=O)c1ccc(F)cc1 | -0.74%
COC(=O)c1ccc(CSc2nncn2N)cc1 | -3.29%
CCOc1ccc2c(c1)C(c1ccc(C)cc1)=NNC(c1ccc(C)cc1)=N2 | 17.4%
CN(C)c1nc(N)nc(Cn2nnc(-c3ccc(C(F)(F)F)cc3)n2)n1 | -9.02%
C/C=N/NC(=O)CCCC(=O)N/N=C/C | 13.8%
CCCCOc1ccc(C(C)(O)CCN2CCOCC2)cc1 (stereo not given) | 67.4% (active)
COc1ccc(NC(=O)COc2ccc(C(=O)OCC(=O)N(C)C3CCS(=O)(=O)C3)cc2OC)cc1 (stereo not given) | 2.14%
Cc1cc(C)cc(NC(=S)NCc2ccc(F)cc2)c1 | 16.7%
CN(C)c1ccc(C2Nc3ccccc3C(=O)N2NS(=O)(=O)c2ccccc2)cc1 (stereo not given) | 3.72%
CCOC(=O)c1ccc(NC(=O)CSc2ncccn2)cc1 | 0.48%
O=C(O)CCCCCNc1ncnc2ccc(Br)cc12 | -1.72%
